Source: PubChem BioAssay (National Center for Advancing Translational Sciences (NCATS))
PLK1 PBD inh – qHTS for Inhibitors of PLK1-PDB (polo-like kinase 1 - polo-box domain): Primary Screen. Plk1 PBD binding of FITC phosphopeptide, fluorescence polarization. Potency, µM, for inactives: max response, negative = inhibition, actives largely listed as inhibitors. actives 2.8% (n = 360,000); note: potency is the fitted concentration of half-maximal effect; series mostly up to about 57 µM; % is set by controls: 0 for no effect and ±100 for the full control effect; nearly all actives have a fitted effect of over 65% in size
KAT2A inh – qHTS Assay for Inhibitors of GCN5L2; Histone acetyltransferase KAT2A (Homo sapiens), Q92830; GCN5L2 HAT assay, ThioGlo1 CoA-SH fluorescence; Potency, µM (highest dose often 58.9 µM), for inactives: top-dose activity change, negative = inhibition, usual class: inhibitors; actives 0.21% (n = 390,000); note: potency is the fitted concentration of half-maximal effect; % is set by controls: 0 for no effect and ±100 for the full control effect
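Enzyme at 20nM final was mixed with library compounds for 15 min at room temperature. Peptide H3(1-25) at 75uM, acetyl-CoA at 70uM and ThioGlo1 at 50uM were then added. Plates were read immediately and after 20 min (Ex340nm/Em540nm).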
JMJD2A Tudor inh – qHTS Assay for Inhibitors of JMJD2A-Tudor Domain; Lysine-specific demethylase 4A (Homo sapiens), O75164; AlphaScreen JMJD2A-Tudor / H3K4me3 peptide binding; Potency, µM (titrated, usually from 114 µM), without a hit: at the top dose activity change, negative = inhibition, usual class: inhibitors; actives 4.4% (n = 390,000); note: potency is the fitted concentration of half-maximal effect; % is set by controls: 0 for no effect and ±100 for the full control effect; nearly all actives have a fitted effect of over 50% in size
Target sequence (O75164 whole entry, looked up, the tested form may be a part): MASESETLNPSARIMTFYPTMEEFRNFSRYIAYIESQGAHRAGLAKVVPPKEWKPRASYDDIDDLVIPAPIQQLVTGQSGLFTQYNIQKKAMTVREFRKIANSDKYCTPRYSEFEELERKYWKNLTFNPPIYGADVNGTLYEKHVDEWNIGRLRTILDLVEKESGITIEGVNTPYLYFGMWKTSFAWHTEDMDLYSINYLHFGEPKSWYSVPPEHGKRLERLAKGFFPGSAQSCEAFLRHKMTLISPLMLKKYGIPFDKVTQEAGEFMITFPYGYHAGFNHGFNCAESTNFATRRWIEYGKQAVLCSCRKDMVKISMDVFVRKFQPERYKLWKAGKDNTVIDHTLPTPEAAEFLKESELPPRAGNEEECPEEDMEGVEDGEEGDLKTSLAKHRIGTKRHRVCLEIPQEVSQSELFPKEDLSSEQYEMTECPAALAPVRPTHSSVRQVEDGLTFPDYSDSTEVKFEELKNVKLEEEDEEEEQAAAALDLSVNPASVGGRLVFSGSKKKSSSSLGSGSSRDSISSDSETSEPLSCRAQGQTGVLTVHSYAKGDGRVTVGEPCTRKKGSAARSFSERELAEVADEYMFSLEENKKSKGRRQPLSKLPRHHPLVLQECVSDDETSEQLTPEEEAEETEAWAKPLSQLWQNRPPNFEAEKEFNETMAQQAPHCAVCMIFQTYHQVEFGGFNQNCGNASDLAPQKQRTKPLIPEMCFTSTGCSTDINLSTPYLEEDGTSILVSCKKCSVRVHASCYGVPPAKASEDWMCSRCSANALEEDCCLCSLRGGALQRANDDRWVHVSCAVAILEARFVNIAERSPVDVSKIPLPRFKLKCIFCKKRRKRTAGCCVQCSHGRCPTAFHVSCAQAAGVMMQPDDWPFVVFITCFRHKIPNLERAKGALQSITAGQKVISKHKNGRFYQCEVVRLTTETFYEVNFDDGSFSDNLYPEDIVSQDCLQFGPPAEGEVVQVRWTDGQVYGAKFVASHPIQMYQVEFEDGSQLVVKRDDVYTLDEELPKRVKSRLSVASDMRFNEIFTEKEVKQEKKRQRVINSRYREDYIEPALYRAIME
BAZ2B inh – qHTS Assay for Inhibitors of BAZ2B. Bromodomain adjacent to zinc finger domain protein 2B (Homo sapiens), Q9UIF8. AlphaScreen BAZ2B-H3K14Ac peptide displacement. Potency, µM (top dose mostly 114 µM), without a hit: at the top dose activity change, negative = inhibition, actives largely listed as inhibitors. actives 4.4% (n = 360,000). AID 504333, 2011; note: potency is the fitted concentration of half-maximal effect; % is set by controls: 0 for no effect and ±100 for the full control effect; nearly all actives have a fitted effect of over 60% in size
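Compounds, titrated to a top concentration of 110 uM, were incubated 30 min at room temperature with preformed BAZ2B/acetyl-K14 H3 peptide complex (50 nM each). Proximity signal was measured by AlphaScreen after 20 min with beads.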
HP1b binding inh – HTS for Inhibitors of HP1-beta Chromodomain Interactions with Methylated Histone Tails. Chromobox protein homolog 1 (Homo sapiens), P83916. AlphaScreen HP1-beta / biotin-H3K9me3 peptide binding. actives 0.56% (n = 390,000). AID 540317, 2011. Potency, µM (doses to about 114 µM), for inactives: at the highest dose activity change, negative = inhibition, most hits filed as inhibitors; note: potency is the fitted concentration of half-maximal effect; nearly all actives have a fitted effect of over 70% in size
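HP1-beta protein (50 nM final) preincubated 30 min at room temperature with biotinylated H3(1-18)K9me3 peptide (50 nM) in PBS pH 7.4, 0.01% Tween-20, then compound added for 30 min. AlphaScreen streptavidin donor/nickel chelate acceptor beads (10 ug/mL final), 30 min dark, luminescence read.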
PI5P4K alpha inh – qHTS for Inhibitors of phosphatidylinositol 5-phosphate 4-kinase (PI5P4K); actives 1.2% (n = 330,000); PI5P4Kalpha enzyme, ADP-Glo luminescence, 60 min; stronger effect = lower value; Phosphatidylinositol 5-phosphate 4-kinase type-2 alpha (Homo sapiens), P48426; max response, %; active = max response of -50% or lower; inconclusive = between -30% and -50%; inactive = -30% or higher; note: value at the top dose of about 77 µM; % is set by controls: 0 for no effect and ±100 for the full control effect
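Enzyme plus substrate dispensed, test compounds pinned in, then ATP (5 microM final) added. After 60 min at RT, ADP-Glo reagent 1 for 45 min and reagent 2 for 30 min preceded luminescence imaging.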
ME-1 prolif – qHTS Assay for Compounds Blocking the Interaction Between CBF-beta and RUNX1 for the Treatment of Acute Myeloid Leukemia: ME-1 cellular proliferation. shares compounds with BAZ2B inh. ME-1 cell proliferation, ATP luminescence, 48 h. Potency, µM (top dose mostly 56.1 µM), for inactives: at the top dose activity change, negative = inhibition, usual class: inhibitors. actives 20% (n = 140)
G9a inh – qHTS Assay for Inhibitors of Histone Lysine Methyltransferase G9a: Hit Confirmation. shares compounds with JMJD2A Tudor inh. G9a H3K9 monomethylation, AlphaScreen, 2 h. Potency, µM, hits mostly inhibitors. actives 89% (n = 370); note: potency is the fitted concentration of half-maximal effect; nearly all actives have a fitted effect of over 65% in size
RGS4 confirm – qHTS for Inhibitors of Regulator of G Protein Signaling(RGS) 4: Hit Validation; shares compounds with JMJD2A Tudor inh; RGS4 GAP activity, Transcreener GDP fluorescence polarization; Potency, µM, usual class: inhibitors; actives 80% (n = 25); AID 602388, 2012
ADP-Glo interf – qHTS for Inhibitors of PI5P4K: ADP-Glo counter assay; shares compounds with PI5P4K alpha inh; ADP-Glo detection counter-screen, luciferase luminescence, no enzyme; Potency, µM (doses to about 76.9 µM), without a hit: at the highest dose activity change, negative = inhibition, usual class: inhibitors; 1,100 tested, under 10 active
TbPYK confirm – qHTS of Trypanosoma Brucei Inhibitors: Confirmatory Assay for Cherry-picked Compounds; shares compounds with PLK1 PBD inh; recombinant TbPYK, Kinase-Glo ATP luminescence; actives 67% (n = 890); Potency, µM (doses to about 76.9 µM), without a hit: at the highest dose activity change, negative = inhibition, hits mostly inhibitors; note: potency is the fitted concentration of half-maximal effect; % is set by controls: 0 for no effect and ±100 for the full control effect; nearly all actives have a fitted effect of over 70% in size
TbPYK ADP-Glo – qHTS of Trypanosoma Brucei Inhibitors: Orthogonal Assay for Cherry-picked Compounds; shares compounds with PLK1 PBD inh; recombinant TbPYK, ADP-Glo luminescence, 60 min; Potency, µM (titrated, usually from 76.9 µM), without a hit: at the highest dose activity change, negative = inhibition, usual class: inhibitors; actives 62% (n = 890); AID 720584, 2013; note: potency is the fitted concentration of half-maximal effect; % is set by controls: 0 for no effect and ±100 for the full control effect; nearly all actives have a fitted effect of over 75% in size
* marks the source's active call; other numbers are inactive results; [ ] = remark or other dose. Shown are actives, neighbours in structure and some others; about 7% of the full set was active somewhere. Unless noted, calls come from the whole dose curve; as a rule, active = well fitted curve in the direction sought with a large enough effect; inconclusive = small, poorly fitted or top-dose-only effect, or another doubt; inactive = no such curve, though single readings can be large; an effect the other way counts as inactive or inconclusive.

Results for O=C(N[C@@H](Cc1ccccc1)C(=O)OCc1ccccc1)c1nc[nH]c1C(=O)NC(c1ccccc1)c1ccccc1 ?
PLK1 PBD inh: -7%; KAT2A inh: -18%; JMJD2A Tudor inh: -22%; BAZ2B inh: -30%; HP1b binding inh: 33%; PI5P4K alpha inh: 7; ADP-Glo interf: -2%

Results for Cc1ccc2ccc(C(Nc3ccccc3)c3ccc(Cl)cc3)c(O)c2n1 (centres undefined) ?
PLK1 PBD inh: -7%; PI5P4K alpha inh: 0

What do the screens show for `C#CCOCCOCCOCCNc1nc(N2CCOCC2)nc(N2CCN(C(=O)CCCCCCCCCCNC(=O)[C@H](CO)n3cc(CCCSC)nn3)CC2)n1`?
PLK1 PBD inh: -5%; KAT2A inh: 1%; JMJD2A Tudor inh: -34%; BAZ2B inh: -32%; HP1b binding inh: 21%; PI5P4K alpha inh: -5

What do the screens show for `CCOC(=O)N1CCc2c(sc(NCc3cccs3)c2C(=O)Nc2cc(Cl)ccc2OC)C1`?
KAT2A inh: -15%; JMJD2A Tudor inh: inconclusive; BAZ2B inh: -24%; HP1b binding inh: 19%; G9a inh: 2.3*

What do the screens show for `O=S(=O)(c1ccc2nc(-c3ccco3)c(-c3ccco3)nc2c1)N1CCOCC1`?
PLK1 PBD inh: inconclusive; KAT2A inh: inconclusive; JMJD2A Tudor inh: 79µM*; BAZ2B inh: 50µM*; HP1b binding inh: -16%; PI5P4K alpha inh: -78*; ME-1 prolif: -11%[25.6 µM]; ADP-Glo interf: -4%; TbPYK confirm: 20µM*; TbPYK ADP-Glo: 25µM*

Results for CCOC(=O)C1CCN(C(=O)c2ccc(Br)o2)CC1 ?
PLK1 PBD inh: 0%; KAT2A inh: -3%; JMJD2A Tudor inh: -4%; BAZ2B inh: -7%; HP1b binding inh: 43%

How did Cc1ccccc1NC(=S)N(CCN(C)C)C(C)c1ccccn1 (centres undefined) do in these assays?
PLK1 PBD inh: -9%; KAT2A inh: -10%; JMJD2A Tudor inh: -12%; BAZ2B inh: inconclusive; HP1b binding inh: 38%; PI5P4K alpha inh: -2; ME-1 prolif: -9%[25.6 µM]

How did CCN(CC)c1ccc(NC(=O)COC(=O)C2CCN(c3ccc(C(F)(F)F)cn3)CC2)cc1 do in these assays?
PLK1 PBD inh: -10%; KAT2A inh: -23%; JMJD2A Tudor inh: 16µM*; BAZ2B inh: inconclusive; HP1b binding inh: inconclusive; PI5P4K alpha inh: 1; G9a inh: 2.8*

How did CCOc1nc(NCCc2ccc(OC)c(OC)c2)nc(N2CCN(c3ccc(OC)cc3)CC2)n1 do in these assays?
PLK1 PBD inh: -5%; KAT2A inh: -6%; JMJD2A Tudor inh: 2%; BAZ2B inh: -24%; HP1b binding inh: 35%; PI5P4K alpha inh: 0; G9a inh: 2*

Results for CCn1ccnc1CN1CCc2c([nH]c3ccccc23)C1C(C)(C)C (centres undefined) ?
PLK1 PBD inh: 2%; KAT2A inh: 3%; JMJD2A Tudor inh: inconclusive; BAZ2B inh: inconclusive; HP1b binding inh: -4%; PI5P4K alpha inh: 1

What do the screens show for `Cc1ccc(-c2nc3ccccn3c2Nc2ccc3c(c2)OCO3)o1`?
KAT2A inh: -7%; JMJD2A Tudor inh: 50µM*; BAZ2B inh: 35µM*; HP1b binding inh: inconclusive; RGS4 confirm: inconclusive

How did O=C(CSc1nnc(-c2ccncc2)o1)Nc1ccccc1Cl do in these assays?
PLK1 PBD inh: -3%; KAT2A inh: -5%; JMJD2A Tudor inh: 2%; BAZ2B inh: -2%; HP1b binding inh: 39%; PI5P4K alpha inh: 3

Results for COC(=O)[C@]1(Cc2ccccc2)N[C@H](CN(C)C(=O)Nc2ccc(C)cc2)[C@@H]2C(=O)N(C)C(=O)[C@@H]21 ?
PLK1 PBD inh: -12%; KAT2A inh: -1%; JMJD2A Tudor inh: -14%; HP1b binding inh: 21%; PI5P4K alpha inh: 0

What do the screens show for `COc1ccccc1CNc1ccc(N2CCCCC2)cc1`?
PLK1 PBD inh: -22%; KAT2A inh: -3%; JMJD2A Tudor inh: 32µM*; BAZ2B inh: 13µM*; HP1b binding inh: 32µM*; G9a inh: 1.1*

What do the screens show for `CCOC(=O)CSc1nc2ccc(NC(=O)CSc3nnnn3Cc3ccccc3)cc2s1`?
PLK1 PBD inh: -16%; KAT2A inh: -13%; JMJD2A Tudor inh: -33%; BAZ2B inh: -14%; HP1b binding inh: 30%; PI5P4K alpha inh: -30; ADP-Glo interf: -3%

Results for CCCNC(=O)c1ccc2c(=O)n3c(-c4ccc(C)cc4)csc3nc2c1 ?
PLK1 PBD inh: inconclusive; KAT2A inh: 12%; JMJD2A Tudor inh: 22µM*; BAZ2B inh: 7.1µM*; HP1b binding inh: -25%; PI5P4K alpha inh: -7; G9a inh: 0.56*

What do the screens show for `CCOc1ccc(OCCC(=O)NNC(=O)c2ccccc2Cl)cc1`?
PLK1 PBD inh: -10%; KAT2A inh: -9%; JMJD2A Tudor inh: -26%; BAZ2B inh: -25%; HP1b binding inh: 15%; PI5P4K alpha inh: -20
